Screens from PubChem.
Most compounds without a hit are left out; they make up all but 4.1% or so of the library.
hgDAF-12 ag – H. glycines DAF-12 receptor agonists, primary screen, cell-based, luminescence, HEK293, GAL4 fusion, UAS-luciferase. Nuclear hormone receptor DAF-12 (Heterodera glycines), GAL4 fusion. HEK293 GAL4-hgDAF12 UAS-luciferase reporter, agonist luminescence; normalized to butyrate control. activation, % at 6.8 µM. actives 1.8% (n = 370,000);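 active means activation above a cutoff set at the mean of all screened compounds plus 3 SD, cut at about 10% in these data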;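 further: 0% = DMSO wells and 100% = sodium butyrate wells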
ssDAF12 agonist – S. stercoralis DAF-12 nuclear receptor activators, primary screen, cell-based, luminescence, HEK293, GRIP1 co-expression, lit1-tk-luc. Nuclear hormone receptor DAF-12 (Strongyloides stercoralis). HEK293 ssDAF-12/GRIP1 lit1-tk-luc reporter; % of 3 µM dafachronic acid response. activation, % at 6.8 µM. actives 1% (n = 370,000);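 active means activation above the mean over all tested compounds plus 3 SD, cut at about 0.9% in these data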;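 further: 0% = DMSO-only wells and 100% = 3 µM delta7-dafachronic acid wells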
hcDAF12 agonist – H. contortus DAF-12 nuclear receptor activators, primary screen, cell-based, luminescence, HEK293, lit1-tk-luc reporter | HEK293 hcDAF-12 lit1-tk-luc reporter; 0% DMSO, 100% Δ7-dafachronic acid | activation, % at 6.8 µM | actives 1.4% (n = 370,000) | AID 652067, 2013;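 active means activation above the mean of all tested compounds plus 3 SD, cut at about 5.5% in these data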;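 further: 100% = response to 3 µM Δ7-dafachronic acid high control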
DAX1 inh-1 – DAX1 (NR0B1) inhibitors on StAR promoter, primary screen, cell-based, luminescence, SF-1 (NR5A1), full-length DAX-1; HEK293T StAR-luciferase reporter, SF-1/DAX-1 repression relief; inhibition, % at 6.8 µM; actives 1.1% (n = 370,000); AID 652010, 2013;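 active means inhibition above the mean over all tested compounds plus 3 SD, cut at about 3.6% in these data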;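 further: 0% = DAX-1 cells with DMSO and 100% = cells lacking DAX-1 with DMSO; higher inhibition means more luminescence from relief of DAX-1 repression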
DAX1 inh-2 – DAX1 (NR0B1) inhibitors, primary screen, cell-based, HEK293, Gal4-DAX1, luciferase luminescence | inhibition, % at 6.75 µM | actives 0.99% (n = 340,000) | Nuclear receptor subfamily 0 group B member 1 (Homo sapiens), P51843 | HEK293 Gal4-DAX1 luciferase reporter;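 active means inhibition above the mean over all tested compounds plus 3 SD, cut at about 4.2% in these data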;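 further: 0% = DAX1-transfected cells with DMSO and 100% = empty-vector control cells with DMSO; inhibition shows as a rise in luminescence from relieved DAX1 repression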
Target sequence (P51843 207-470 limits assumed): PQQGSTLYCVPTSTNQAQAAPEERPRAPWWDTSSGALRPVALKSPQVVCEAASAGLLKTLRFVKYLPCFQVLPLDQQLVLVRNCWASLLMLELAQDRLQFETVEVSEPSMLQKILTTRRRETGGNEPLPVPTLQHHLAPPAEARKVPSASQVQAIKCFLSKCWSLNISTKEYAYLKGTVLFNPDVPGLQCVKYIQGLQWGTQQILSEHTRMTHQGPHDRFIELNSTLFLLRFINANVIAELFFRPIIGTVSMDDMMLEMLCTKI
* hit, by the source's call; . = no result shown.

SMILES	hgDAF-12 ag	ssDAF12 agonist	hcDAF12 agonist	DAX1 inh-1	DAX1 inh-2
O=C(COc1ccccc1[N+](=O)[O-])Nc1ccc2c(c1)CCC2	10	-1	2	4.5*	2
N#C/C(=C(\O)Cc1ccccc1)c1nc2ccccc2[nH]1	0	-1	-1	-1	2
COc1cc(/C=C/C(=O)c2ccccc2)cc(OC)c1OC	-3	-2	-2	.	.
Cc1ccc(CN2CCCCC(NC(=O)c3ccc(C)cc3)C2=O)cc1 (centres undefined)	2	-1	-2	-2	.
COC(=O)c1ccc2nc(-c3ccc(C)cc3)c(CC3CCCCC3)n2c1	6	1.8*	5	3.9*	.
Cc1ccc(C(C)C)cc1OCC(=O)Nc1ccc(-n2cnnn2)cc1	1	-1	0	2	0
O=C(O)c1ccc(/C=N/Nc2ncc(Cl)cc2Cl)cc1	3	-1	4	0	6.5*
Cc1cc(Cl)ccc1OCCCC(=O)NO	12*	-1	-2	-1	0
COc1cccc(-c2cc(C(=O)NCc3cccs3)no2)c1	13*	0	2	2	4
COc1ccc(-c2coc3cc(O)c(OC)cc3c2=O)cc1	10	0	1	0	0
Nc1nc2ccccc2n1C(=O)c1ccccc1	12*	0	5.6*	3	-1
Cc1cnc(C=O)c2cccc([N+](=O)[O-])c12	0	0	5.9*	-1	0
CCc1nc2ccc(C(=O)Nc3ccc(Cl)c(Cl)c3)cn2c1N(C)Cc1ccc(OC)cc1	12*	0	1	0	.
Cc1ccnc(NC(=O)c2ccc3[nH]c(=O)c(=O)[nH]c3c2)c1	2	3.3*	1	0	0
Nc1c2c(nc3ccccc13)CSCC2	1	0	1	1	0
O=C(Nc1nc(-c2ccccc2)ns1)c1ccncc1	2	0	0	-1	8.4*
COc1ccc([C@H]2CC(=O)C[C@@H](CCn3cccn3)O2)cc1	-1	-1	0	0	.
CCOc1ccc2nc(N3C(=O)CNC3=S)sc2c1	5	0	2	2	5.3*
O=C(CNS(=O)(=O)c1ccc(F)cc1)N1CCN(c2ccccn2)CC1	0	-1	1	-2	.
O=C(Nc1ccc(Cl)cc1)c1ccc2sc([C@@H]3O[C@H](CO)[C@@H](O)[C@H]3O)nc2c1	11*	0	4	2	.
Cc1ccnc(NC(=O)c2cc3ccccc3oc2=O)c1	11*	0	2	3	3
COc1ccc2nc(NNC(=O)C3COc4ccccc4O3)sc2c1 (centres undefined)	6	1.3*	6.2*	0	0
NC(=O)c1c(NC(=O)c2ccccc2F)sc2c1CCC2	.	.	.	.	2
CCC1CCCCN1c1ccc([N+](=O)[O-])cc1/C=N/NC(=O)Cn1c2ccccc2c(=O)c2ccccc21 (centres undefined)	0	-1	-2	-1	6.0*
O=C(NC1CCCC1)c1cc2c(ccc3ccccc32)o1	11*	0	5	3	1
SMILES	hgDAF-12 ag	ssDAF12 agonist	hcDAF12 agonist	DAX1 inh-1	DAX1 inh-2
COc1ccccc1N1CCN(/N=C/c2cc(OC)c(O)c(OC)c2)CC1	3	-1	-2	0	2
CC(=O)N(c1nc2ccccc2s1)N1C(=O)c2ccccc2C1=O	8	1	5	0	.
Cc1ccc(S(=O)(=O)Nc2nc3ccc(N)cc3s2)cc1	-1	-1	-2	0	0
O=C(N/N=C/CCc1ccccc1)C1CCCCC1	-2	0	0	0	1
Cc1cccc(NC(=O)/C=C/c2cccs2)n1	13*	0	6.2*	3	1
CCC(=O)N1CCC1(C)C(=O)Nc1ccc2c(c1)CCN2C(C)=O (centres undefined)	-1	-1	-1	1	.
